In all, about 5,500 compounds went through this assay and about 2,000 (36%) were called active. Not shown: some 18% with an inconclusive outcome. Cut-off read from the data, not from the text of the source: active = normalized growth mostly below about 0.91 (no sharp cut-off); inconclusive = no clear call, values can overlap the other calls; inactive = mostly above about 0.92. Some of the results follow.
Test: chemical genetic growth profiling, strain panel (AID 1159580);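 note: tested at 20 µM; growth read once vehicle control cultures reached saturation at 30 °C; 1 = growth at the plate median or of vehicle wells; lower values mean less growth of the strain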
Settings: growth OD

Measured: normalized growth

CN[C@@H]1[C@H](OC2[C@H](O[C@H]3[C@H](O)[C@@H](O)[C@H](N=C(N)N)[C@@H](O)[C@@H]3N=C(N)N)O[C@@H](C)[C@]2(O)C=O)O[C@@H](CO)[C@H](O)[C@H]1O (stereo not given in full)
inactive: S. cerevisiae deletion strains, locus YKL009W, strain mrt4, active compounds read low 1.03 | S. cerevisiae deletion strains, locus YKL068W, active compounds read low 1 | S. cerevisiae deletion strains, locus YKL085W, strain MDH1 (second series), active compounds read low 1 | S. cerevisiae deletion strains, locus YKL085W, strain MDH1, active compounds read low 1 | S. cerevisiae deletion strains, locus YKL160W, strain elf1, active compounds read low 1.02 | S. cerevisiae deletion strains, locus YKL190W, strain CNB1, active compounds read low 0.997 | S. cerevisiae deletion strains, locus YKR001C, strain vps1, active compounds read low 1.01 | S. cerevisiae deletion strains, locus YKR026C, strain gcn3, active compounds read low 1 | S. cerevisiae deletion strains, locus YKR091W, strain srl3, active compounds read low 1.01 | S. cerevisiae deletion strains, locus YLL001W, strain dnm1, active compounds read low 1.03 | S. cerevisiae deletion strains, locus YLL026W, active compounds read low 1.02 | S. cerevisiae deletion strains, locus YLL041C, strain sdh2, active compounds read low 1 | S. cerevisiae deletion strains, locus YLR027C, strain aat2, active compounds read low 1.02 | S. cerevisiae deletion strains, locus YLR039C, strain RIC1, active compounds read low 0.997 | S. cerevisiae deletion strains, locus YLR058C, strain SHM2, active compounds read low 1.01 | S. cerevisiae deletion strains, locus YLR102C, strain apc9, active compounds read low 1.01 | S. cerevisiae deletion strains, locus YLR113W, strain HOG1, active compounds read low 0.964 | S. cerevisiae deletion strains, locus YLR221C, strain rsa3, active compounds read low 0.989 | S. cerevisiae deletion strains, locus YLR258W, strain gsy2, active compounds read low 0.991 | S. cerevisiae deletion strains, locus YLR262C, strain YPT6 (second series), active compounds read low 1.04 | S. cerevisiae deletion strains, locus YLR262C, strain YPT6, active compounds read low 1.01 | S. cerevisiae deletion strains, locus YLR268W, strain sec22, active compounds read low 1 | S. cerevisiae deletion strains, locus YLR320W, strain mms22, active compounds read low 0.969 | S. cerevisiae deletion strains, locus YLR330W, strain CHS5, active compounds read low 1 | S. cerevisiae deletion strains, locus YLR342W, strain FKS1 (second series), active compounds read low 1.01 | S. cerevisiae deletion strains, locus YLR342W, strain FKS1, active compounds read low 1.04 | S. cerevisiae deletion strains, locus YLR357W, strain rsc2, active compounds read low 1.02 | S. cerevisiae deletion strains, locus YLR370C, strain arc18, active compounds read low 1.02 | S. cerevisiae deletion strains, locus YLR371W, strain rom2, active compounds read low 1.01 | S. cerevisiae deletion strains, locus YLR384C, strain iki3, active compounds read low 1.01 | S. cerevisiae deletion strains, locus YLR418C, strain cdc73, active compounds read low 1.02 | S. cerevisiae deletion strains, locus YML016C, strain PPZ1, active compounds read low 1.02 | S. cerevisiae deletion strains, locus YML032C, strain rad52, active compounds read low 1.01 | S. cerevisiae deletion strains, locus YML120C, strain ndi1, active compounds read low 1.02 | S. cerevisiae deletion strains, locus YML124C, strain tub3, active compounds read low 1.02 | S. cerevisiae deletion strains, locus YMR058W, strain fet3, active compounds read low 1.02 | S. cerevisiae deletion strains, locus YMR078C, strain ctf18, active compounds read low 1.02 | S. cerevisiae deletion strains, locus YMR125W, strain sto1, active compounds read low 0.969 | S. cerevisiae deletion strains, locus YMR129W, active compounds read low 1 | S. cerevisiae deletion strains, locus YMR205C, strain PFK2, active compounds read low 1.02 | S. cerevisiae deletion strains, locus YMR223W, strain ubp8, active compounds read low 1.02 | S. cerevisiae deletion strains, locus YMR231W, strain pep5, active compounds read low 0.997 | S. cerevisiae deletion strains, locus YMR263W, strain SAP30, active compounds read low 1.01 | S. cerevisiae deletion strains, locus YMR307W, strain GAS1, active compounds read low 0.965 | S. cerevisiae deletion strains, locus YNL067W, strain RPL9B, active compounds read low 1.01 | S. cerevisiae deletion strains, locus YNL071W, strain lat1, active compounds read low 0.992 | S. cerevisiae deletion strains, locus YNL128W, strain TEP1, active compounds read low 1.01 | S. cerevisiae deletion strains, locus YNL153C, strain GIM3, active compounds read low 1.01 | S. cerevisiae deletion strains, locus YNL183C, strain NPR1, active compounds read low 0.938 | S. cerevisiae deletion strains, locus YNL209W, strain ssb2, active compounds read low 0.998 | S. cerevisiae deletion strains, locus YNL233W, strain BNI4, active compounds read low 1.01 | S. cerevisiae deletion strains, locus YNL248C, strain rpa49, active compounds read low 0.962 | S. cerevisiae deletion strains, locus YNL250W, strain rad50, active compounds read low 1.02 | S. cerevisiae deletion strains, locus YNL271C, strain bni1, active compounds read low 1.01 | S. cerevisiae deletion strains, locus YNL298W, strain CLA4, active compounds read low 1.02 | S. cerevisiae deletion strains, locus YNL307C, strain MCK1, active compounds read low 1.02 | S. cerevisiae deletion strains, locus YNL322C, strain KRE1 (second series), active compounds read low 1 | S. cerevisiae deletion strains, locus YNR049C, strain mso1, active compounds read low 0.999 | S. cerevisiae deletion strains, locus YNR052C, strain pop2, active compounds read low 1 | S. cerevisiae deletion strains, locus YOL006C, strain TOP1, active compounds read low 1.01 | S. cerevisiae deletion strains, locus YOL012C, strain htz1 1.07 | S. cerevisiae deletion strains, locus YOL147C, strain pex11, active compounds read low 1.01 | S. cerevisiae deletion strains, locus YOR001W, strain rrp6, active compounds read low 1.04 | S. cerevisiae deletion strains, locus YOR061W, strain CKA2, active compounds read low 1.01 | S. cerevisiae deletion strains, locus YOR069W, strain VPS5, active compounds read low 1.01 | S. cerevisiae deletion strains, locus YOR070C, strain gyp1, active compounds read low 0.987 | S. cerevisiae deletion strains, locus YOR080W, strain dia2, active compounds read low 1 | S. cerevisiae deletion strains, locus YOR083W, strain WHI5, active compounds read low 0.989 | S. cerevisiae deletion strains, locus YOR106W, strain vam3, active compounds read low 1.03 | S. cerevisiae deletion strains, locus YOR136W, strain idh2, active compounds read low 1.02 | S. cerevisiae deletion strains, locus YOR144C, strain elg1, active compounds read low 1.02 | S. cerevisiae deletion strains, locus YOR184W, strain ser1, active compounds read low 1.03 | S. cerevisiae deletion strains, locus YOR231W, strain MKK1, active compounds read low 0.979 | S. cerevisiae deletion strains, locus YOR265W, strain rbl2, active compounds read low 1.01 | S. cerevisiae deletion strains, locus YOR270C, strain vph1, active compounds read low 1.02 | S. cerevisiae deletion strains, locus YOR290C, strain snf2, active compounds read low 0.977 | S. cerevisiae deletion strains, locus YOR316C, strain cot1, active compounds read low 1.01 | S. cerevisiae deletion strains, locus YPL051W, strain arl3, active compounds read low 1.01 | S. cerevisiae deletion strains, locus YPL055C, strain LGE1, active compounds read low 1.01 | S. cerevisiae deletion strains, locus YPL078C, strain atp4, active compounds read low 1.04 | S. cerevisiae deletion strains, locus YPL106C, strain sse1, active compounds read low 0.987 | S. cerevisiae deletion strains, locus YPL240C, strain hsp82, active compounds read low 1.01 | S. cerevisiae deletion strains, locus YPL241C, strain CIN2, active compounds read low 1 | S. cerevisiae deletion strains, locus YPL256C, strain CLN2, active compounds read low 0.976 | S. cerevisiae deletion strains, locus YPR119W, strain clb2, active compounds read low 1.01 | S. cerevisiae deletion strains, locus YPR141C, strain kar3, active compounds read low 1.01 | S. cerevisiae deletion strains, locus YPR163C, strain tif3, active compounds read low 1.02 | S. cerevisiae deletion strains, locus YPR167C, strain met16, active compounds read low 1.02 | S. cerevisiae deletion strains, strain wtn01, active compounds read low 1.01 | S. cerevisiae strains, strain wild type, active compounds read low 1.01
